Source: the supplement of paper PMC3334620
Over roughly 33,000 sequences, “E-score (-0.5 to 0.5)” has its median near -0.043; the highest 2% begin near 0.37. The sample holds the highest values, similar sequences and a random draw of the others, so the mix is not that of the screen.

The sequences below were run against T1, Upc2 (UniProt Q12151) (assay: PBM E-score (8-mer binding enrichment) (E-score (-0.5 to 0.5)); higher = stronger / more preferred TF binding). Conditions: protein concentration: 200 nM; construct: GST-full length.
T1 sequence: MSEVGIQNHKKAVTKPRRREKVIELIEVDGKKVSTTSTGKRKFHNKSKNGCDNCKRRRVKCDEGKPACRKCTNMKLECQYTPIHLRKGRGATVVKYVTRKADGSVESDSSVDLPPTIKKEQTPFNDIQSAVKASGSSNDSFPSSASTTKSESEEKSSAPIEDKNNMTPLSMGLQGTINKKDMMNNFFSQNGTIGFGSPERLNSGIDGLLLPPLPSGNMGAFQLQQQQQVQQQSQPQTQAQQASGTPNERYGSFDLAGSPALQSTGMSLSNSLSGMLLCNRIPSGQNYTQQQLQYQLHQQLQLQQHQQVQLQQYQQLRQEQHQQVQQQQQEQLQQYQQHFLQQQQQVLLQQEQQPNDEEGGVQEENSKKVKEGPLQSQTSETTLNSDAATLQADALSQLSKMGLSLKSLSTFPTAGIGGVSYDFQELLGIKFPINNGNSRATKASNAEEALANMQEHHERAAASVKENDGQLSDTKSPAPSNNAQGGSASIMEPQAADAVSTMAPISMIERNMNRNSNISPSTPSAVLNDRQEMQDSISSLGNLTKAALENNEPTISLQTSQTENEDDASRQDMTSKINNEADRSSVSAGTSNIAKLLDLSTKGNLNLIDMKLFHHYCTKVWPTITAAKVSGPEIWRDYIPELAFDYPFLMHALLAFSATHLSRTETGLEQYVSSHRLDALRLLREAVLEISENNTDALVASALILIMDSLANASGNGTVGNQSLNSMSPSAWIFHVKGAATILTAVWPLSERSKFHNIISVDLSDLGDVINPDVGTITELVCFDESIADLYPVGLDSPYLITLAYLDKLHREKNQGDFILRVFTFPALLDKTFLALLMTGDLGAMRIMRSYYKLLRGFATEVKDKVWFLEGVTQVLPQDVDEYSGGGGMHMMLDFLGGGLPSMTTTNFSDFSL
Experimental: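 Universal 'all 10-mer' protein binding microarrays (Agilent AMADID 015681) probed with GST-tagged S. cerevisiae TFs (full-length or DBD) made by in vitro transcription/translation (PURExpress), about 100-200 nM. Bound TF was detected with fluorescent anti-GST. Each ungapped 8-mer (which stands for itself and its reverse complement) is scored by the PBM enrichment score (E-score), a modified Wilcoxon-Mann-Whitney statistic from -0.5 to +0.5, computed with the Universal PBM Analysis Suite. Scale: above 0.35 generally sequence-specific binding.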

Sequence | PBM E-score
CGGGTACA | 0.114
TGAAATCA | -0.103
CGACTCTA | 0.0472
AAGATCGG | -0.0541
AGGTACGA | 0.47
GAAGCAGA | -0.244
ACAAAGGA | -0.0862
AGTACGCG | 0.189
ACTGTACG | 0.433
AGTATATG | 0.0175
GGCAATCA | -0.196
AGGCCGTA | 0.355
GCTAACAC | -0.0792
CCTCGATA | -0.0083
CCATACAA | -0.09
GGGAGGTA | 0.132
CGCCGTAC | 0.408
AGTACATA | -0.0422
CAAACCGG | -0.0596
ACATACGA | 0.476
CGACGATA | 0.169
ACTCGTCC | -0.141
AGCCATAT | 0.0338
AACGTACG | 0.386
ACACGCGT | 0.152

Sequence | PBM E-score
GCTGGATA | -0.131
ATGGACCA | 0.0213
CAAACGAC | 0.464
ACGACGGG | 0.415
TCTCTCCA | -0.118
CAGTTTCA | -0.223
CCTCTATC | -0.122
GGTTCCCA | -0.0861
AGTCGTAA | 0.379
GGATGCTA | -0.0482
ATCGCAGC | 0.085
GTTGTCAA | -0.00594
GCCTCCGC | -0.121
CATATACC | -0.0116
ATACGGAT | 0.357
CTCTTCGC | -0.12
GGACGTAC | 0.138
CACGAGTA | 0.126
GAAGAAGC | -0.195
AGACGAAG | 0.0695
ATAAGCGA | 0.347
AGCGAGTA | 0.269
AGTGTACG | 0.417
TACGACTA | 0.437
GACTCGCA | -0.0142

Sequence | PBM E-score
CGGGCTAG | -0.117
ATTTATAC | 0.41
CCGTTCCC | 0.385
GGTACAAC | -0.0773
CGTAAAAA | 0.404
GCACGGGA | 0.0149
ATATACTC | -0.0113
CGTTAACA | 0.274
GTTAGCCA | -0.0759
AGCTTTTA | 0.163
CTTATGCC | -0.0216
ATAGTACG | 0.221
GCCTTGAA | -0.189
CTTGGCCC | -0.171
TCCGTACA | 0.406
ACGAGCGT | 0.386
GTGAACAA | 0.128
CCTCTGTA | 0.0279
CAATCTTA | 0.065
CCGCACTC | 0.195
AGTACAGA | -0.0613
AGCATTAT | -0.183
CGTATGAA | 0.405
CACGAATA | 0.175
CATATACG | 0.463

Sequence | PBM E-score
GAACCATA | -0.072
ACCGAAAT | 0.141
CCCTATCA | -0.325
TACGTACA | 0.341
ATCTTACA | 0.0167
ACCGATAG | -0.0483
GTGGGGCA | -0.058
CCGGAACG | 0.376
AGTACCGA | -0.0766
CTGCTCTA | -0.0369
CCGTTTCA | 0.159
ATCGTAAA | 0.448
CGTTTGAC | 0.363
GATCGTAA | 0.396
CCTCGTTA | 0.399
CAACGCTG | -0.0985
ACTAAACG | 0.463
CCGAGTAC | 0.196
AAACGAAA | 0.46
ATATACTG | 0.0777
ATATCTAG | -0.0547
GACGTAAC | 0.0258
CCAAGAAG | -0.227
CCTCGTGC | 0.0326
ACCGTCGT | 0.394

Sequence | PBM E-score
CAAGCTTG | -0.233
AATAAGTA | 0.0339
GTGTACGA | 0.479
GAAATTCC | -0.186
AAGGGGGC | 0.0404
AAGACTGG | -0.109
AAAGGATC | -0.127
CACTAGGA | -0.245
ACAGCTAT | -0.0224
TCCCTCGA | -0.0965
AATCACCG | 0.00219
CTGTACAG | 0.158
CGGATACG | 0.408
GCGTATAC | 0.454
ATCGTTCC | 0.43
AAGAGTCA | -0.11
CAGGTACG | 0.396
CTCGTACC | 0.481
CCTAAAGC | -0.082
ACCGTACG | 0.383
CGTGATTA | 0.0822
CGCGTAGA | 0.165
CGGTTCAC | -0.117
ACAGATGC | -0.00973
GTAAAGCA | 0.223

Sequence | PBM E-score
CACACGAG | 0.155
ATTCGAAC | 0.119
CCAGTGAC | -0.217
GCTGCAAC | -0.107
CTAAATTC | 0.0497
GGTAAACA | 0.111
GCTAGTGA | -0.115
AACGACCA | 0.405
CTCTACGC | 0.0628
GGTTACTA | -0.0998
ATACGAAC | 0.472
CCCTGCGC | -0.276
CGTCGTGC | 0.0916
CGATTCGA | 0.0594
AGTATAAC | 0.172
GGTTTATA | 0.144
TCACGTAA | 0.0344
CAATCGTA | 0.4
TCGCAAAA | 0.216
CTGTATAC | 0.281
CTACGATC | 0.288
GAATCGTC | 0.052
CGTGCACG | 0.134
GTCTCGTA | 0.456
CCCGTACG | 0.393

Sequence | PBM E-score
CGTACAGC | 0.446
CTGTTAGC | -0.142
CAAGATAG | -0.0974
ACGAGCGG | 0.369
ATATCGTG | 0.0382
AACGGTTC | 0.166
CCCCATAC | 0.174
CCGCAGCA | -0.267
TAGTAAAA | 0.0664
ACGTACGC | 0.254
GGGTTACC | 0.0304
AGTGGATC | -0.0691
AGAAACGC | -0.037
GACGAGCA | 0.00509
AGCCAACA | -0.098
GGTATATA | 0.152
ATTTGCTG | 0.0559
ATACGTAC | 0.339
ATGAGTGG | -0.126
AGCTACGA | 0.34
AGCGTACA | 0.301
AATGAGTC | -0.0524
GCGTACGA | 0.448
ATACGCAA | 0.37
